The structures appear in SMILES notation. Where “and” joins values, the source holds several entries; their conditions need not be identical. Identical values can stand only once. Records with an inconclusive call do not appear. Calls of active or inactive are those of the source. Unless noted, calls come from the whole dose curve; as a rule, active = well fitted curve in the direction sought with a large enough effect; inconclusive = small, poorly fitted or top-dose-only effect, or another doubt; inactive = no such curve, though single readings can be large; an effect the other way counts as inactive or inconclusive.

The record followed here is PubChem BioAssay (NCATS).

Experiment [1] in a line: Cell Viability - NIH 3T3 (AID 541).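 Note: plate controls were DMSO alone for no effect and tamoxifen positive control for full effect; nearly all actives have a fitted effect of over 25% in size.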 Conditions: NIH 3T3 cell viability, qHTS; activity change, negative = cytotoxicity: at 92.2 µM (top of the series). The method, boiled down:
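NIH 3T3 mouse embryo fibroblasts (1000 cells/well) were plated in complete medium and treated with compound for 40 hr at 37 °C. Viability was read as intracellular ATP by CellTiter-Glo luminescence; AC50 values came from Hill-equation fits of concentration-response data.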
A general note: qHTS replaces the single test concentration by a dilution series.

A short description of experiment [2]: Cell Viability - H-4-II-E (AID 543). Note: % is set by controls: 0 for no effect and ±100 for the full control effect; nearly all actives have a fitted effect of over 35% in size. In short, it runs like this:
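Rat hepatoma H-4-II-E cells (1500/well) were plated, incubated 5 hr at 37 °C, then exposed to compounds for 40 hr at 37 °C. Cellular ATP was read by CellTiter-Glo luminescence; AC50 came from Hill-equation fits of concentration-response data.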

Experiment [3] is described as follows: MultiTox-Fluor Cytotoxicity Assay - LYMP1-001 - Live Cells (AID 947).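 Note: 0% = DMSO only and full inhibition = tetraoctylammonium bromide control.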
Experiment [4] is described as follows: Cell Viability - LYMP2-014 (AID 983).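 Note: plate controls were DMSO only for no effect and 92 µM tetraoctylammonium bromide for full effect; nearly all actives have a fitted effect of over 50% in size.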 The method, boiled down:
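Human lymphoblastoid cells (2500/well) were pre-incubated 5 hr at 37 C, then exposed to compounds in complete medium for 24 hr at 37 C. Intracellular ATP was read by CellTiter-Glo luminescence after 30 min at room temperature; AC50 from Hill fits.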

Experiment [5] is described as follows: Cell Viability - LYMP2-018 (AID 985).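 Note: compound exposure lasted 24 hr at 37 °C; plate controls were DMSO only for no effect and tetraoctylammonium bromide at 92 µM for full effect; nearly all actives have a fitted effect of over 50% in size.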 In short, it runs like this:
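Human lymphoblastoid cells (2500/well) were pre-incubated 5 hr at 37 C, then exposed to compounds for 24 hr at 37 C in complete medium. Viability was read as intracellular ATP by CellTiter-Glo luminescence; AC50 values came from Hill-equation fits.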

The nature of experiment [6]: Cell Viability - LYMP2-024 (AID 988).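 Note: plate controls were DMSO only for no effect and 92 µM tetraoctylammonium bromide for full effect; nearly all actives have a fitted effect of over 60% in size.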 In short, it runs like this: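 Human lymphoblastoid cells (2500/well) in complete medium were preincubated 5 hr at 37 C, then exposed to compounds for 24 hr at 37 C. Intracellular ATP was read by CellTiter-Glo luminescence; AC50 from Hill-equation fits of concentration-response data.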
In experiment [7] the target is Peroxisome proliferator-activated receptor delta (Homo sapiens) (UniProt Q03181). Description: qHTS assay for small molecule agonists of peroxisome proliferator-activated receptor delta signaling (AID 588534; calls by dose curve;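 note: 0% = DMSO basal wells and 100% = positive control agonist at 10 µM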). The method, boiled down:
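Cell-based beta-lactamase reporter assay run in agonist mode: cells seeded and incubated 5 hrs at 37 C, compounds added and incubated 18 hrs at 37 C. CCF4 dye fluorescence read after 2 hrs at RT; EC50 and efficacy from Hill fits.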

Experiment [8] in a line: qHTS assay for small molecule antagonists of peroxisome proliferator-activated receptor delta signaling (AID 588535; active = well fitted inhibition curve with a large enough effect in the signal ratio, with a control signal flat, not every such curve was filed as active; the % refers to the signal ratio;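 for max response: cells co-treated with a PPAR-delta agonist as stimulator during compound exposure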). Conditions: HEK293T PPARd-UAS-bla, beta-lactamase FRET ratio, 18 h; 460 nm channel. The method, boiled down:
(§1)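 Cell-based beta-lactamase assay in antagonist mode: 4000 HEK293T PPAR-delta-UAS-bla cells per well, 5 hr preincubation then 18 hr compound incubation at 37 C. IC50 obtained by Hill equation fitting.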

The target of experiment [9] is Peroxisome proliferator-activated receptor delta (Homo sapiens) (UniProt Q03181). Described as above. The method, boiled down:
as §1

Experiment [10] concerns the target Voltage-gated inwardly rectifying potassium channel KCNH2 (Homo sapiens) (UniProt Q12809). As to the kind of experiment: qHTS Assay for Small Molecule Inhibitors of the Human hERG Channel Activity (AID 588834).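 Note: top concentration of the series differs between compounds; % is set by controls: 0 for no effect and ±100 for the full control effect; lower thallium flux fluorescence means stronger hERG block; nearly all actives have a fitted effect of over 50% in size.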 The method, boiled down:
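U2OS cells transduced with hERG via BacMam (MOI ~100), plated 2000/well, loaded with FluxOR thallium dye, compound ~10 min, then stimulation buffer; fluorescence decrease read kinetically; AC50 from Hill fits.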

The nature of experiment [11]: qHTS assay for small molecule agonists of the antioxidant response element (ARE) signaling pathway (AID 651741; active = well fitted activation curve with a large enough effect in the signal ratio; the % refers to the signal ratio; note: % of control where 0% means no effect). The method, boiled down:
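Seeding 2,000 ARE-bla HepG2 cells per well preceded a 5 h incubation at 37 C/5% CO2 and a 16 h compound exposure at 37 C. Beta-lactamase reporter activity was then quantified by fluorescence after 2 h with LiveBLAzer B/G FRET substrate.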

Experiment [12] can be described thus: qHTS assay for small molecule disruptors of the mitochondrial membrane potential - 5 hr assay (AID 651755; calls by dose curve; note: nearly all actives have a fitted effect of over 40% in size; note: potency is the fitted concentration of half-maximal effect). The method, boiled down: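 HepG2, 2,000 cells/well, overnight attach; cpd or DMSO 5 hr, 37C/5% CO2; Mito-MPS 30 min 37C; fluor 490/535 + 540/590 nm.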
Experiment [13] is described as follows: qHTS assay for environmental chemicals that activate the Aryl hydrocarbon Receptor (AhR) signaling pathway (AID 651777). For activation: % of control where 0% means no effect. Note: nearly all actives have a fitted effect of over 15% in size. Note: potency is the fitted concentration of half-maximal effect. Conditions: 1A2-DRE human hepatoma cells, luciferase, 24 h; activation: stronger effect = higher value. In short, it runs like this:
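Measured luciferase activity, read 30 min after One-Glo addition at room temperature, from human hepatoma cells bearing a dioxin response element–CYP1A2 promoter reporter and exposed to compound for 24 hr at 37 C.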

The target of experiment [14] is Estrogen receptor (Homo sapiens) (UniProt P03372). As to the kind of experiment: qHTS assay for small molecule antagonists of estrogen receptor alpha signaling (AID 588513; active = well fitted curve in the direction sought with a large enough effect in the signal ratio, with a control signal flat, not every such curve was filed as active; the % refers to the signal ratio; note: % is set by controls: 0 for no effect and ±100 for the full control effect). In short, it runs like this: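 ER-alpha-UAS-bla GripTite HEK 293 cells in medium with 2% charcoal/dextran-treated FBS were preincubated 4 h at 37 C, dosed with compound (1:2 titration), stimulated with 0.5nM 17-beta-estradiol for 18 h, then read by CCF4 beta-lactamase fluorescence.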

Experiment [15] shares this target. As to the kind of experiment: qHTS assay for small molecule agonists of estrogen receptor alpha signaling (AID 588514; calls by dose curve;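 note: 0% = vehicle only and 100% = reference agonist; nearly all actives have a fitted effect of over 70% in size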). In short, it runs like this: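 ER-alpha-UAS-bla GripTite HEK 293 cells in medium with 2% charcoal/dextran-treated FBS were treated with compound titrations at 37 C for 18 hrs; beta-lactamase reporter read by CCF4 fluorescence after 2 hrs at RT.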

For experiment [16], the target named is Glucocorticoid receptor (Homo sapiens) (UniProt P04150). Description: qHTS assay for small molecule agonists of glucocorticoid receptor signaling (AID 588532; active = well fitted curve in the direction sought with a large enough effect in the signal ratio, with a control signal flat; the % refers to the signal ratio;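 note: 100% = dexamethasone at 0.1 µM and 0% = DMSO only wells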). Conditions: HeLa MMTV-bla, beta-lactamase ratio, agonist, 18 h; stronger effect = higher value; percent of dexamethasone control, DMSO zero. In short, it runs like this:
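Using MMTV-bla HeLa cells in medium with 1% stripped FBS and 25 mM HEPES, compounds were titrated and incubated overnight-length (18 h). Beta-lactamase cleavage of CCF4 was quantified by dual-emission fluorescence.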

Experiment [17] shares this target. As to the kind of experiment: qHTS assay for small molecule antagonists of glucocorticoid receptor signaling (AID 588533; active = well fitted inhibition curve with a large enough effect in the signal ratio, with a control signal flat, not every such curve was filed as active; the % refers to the signal ratio;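 note: cells stimulated with 2 nM dexamethasone as agonist; % is set by controls: 0 for no effect and ±100 for the full control effect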). The method, boiled down:
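Antagonist-mode qHTS: compound titrations added to GRE-bla HeLa cells, then dexamethasone 2 nM final; 18 h, 37 C. CCF4 FRET fluorescence normalized to dexamethasone and DMSO; IC50 from Hill fit.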

The target in experiment [18] is Peroxisome proliferator-activated receptor gamma (Homo sapiens) (UniProt P37231). As to the kind of experiment: qHTS assay for small molecule agonists of peroxisome proliferator-activated receptor gamma signaling (AID 588536; active = well fitted curve in the direction sought with a large enough effect in the signal ratio, with a control signal flat, not every such curve was filed as active; the % refers to the signal ratio;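 note: 0% = DMSO basal wells and 100% = rosiglitazone at 2 µM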). In short, it runs like this: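 HEK293 UAS-bla reporter line, 1% charcoal/dextran FBS; titration, 16 h, 37 C; CCF4 loading 2 h RT; fluorescence 460/530 nm. Normalized to rosiglitazone 2 uM = 100%, DMSO = 0%.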

Experiment [19] is described as follows: qHTS assay for small molecule activators of the nuclear factor-kappa B (NF-kB) signaling pathway (AID 651749; active = well fitted activation curve with a large enough effect in the signal ratio; the % refers to the signal ratio; note: % of control where 0% means no effect). The note with it: NF-kB-bla ME-180 cells, beta-lactamase FRET ratio, 16 h; stronger effect = higher value. The method, boiled down: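 Stably transfected ME-180 line; NF-kB response element upstream of beta-lactamase. Treatment: compound or DMSO, 16 hr. Detection: fluorescent FRET substrate.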

Experiment [20] concerns the target Peroxisome proliferator-activated receptor gamma (Homo sapiens) (UniProt P37231). Description: qHTS assay for small molecule antagonists of peroxisome proliferator-activated receptor gamma signaling (AID 588537; active = well fitted inhibition curve with a large enough effect in the signal ratio, with a control signal flat, not every such curve was filed as active; the % refers to the signal ratio;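 note: reporter cells co-stimulated with 50 nM rosiglitazone agonist during compound treatment; % of control where 0% means no effect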). The method, boiled down:
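Inhibitors of agonist-stimulated UAS-bla reporter activity were sought in HEK293 cells; rosiglitazone (50 nM) defined full signal and DMSO baseline. Curves fitted to Hill model gave IC50 and efficacy.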

Sequence of Estrogen receptor (Homo sapiens) (P03372 whole entry, looked up): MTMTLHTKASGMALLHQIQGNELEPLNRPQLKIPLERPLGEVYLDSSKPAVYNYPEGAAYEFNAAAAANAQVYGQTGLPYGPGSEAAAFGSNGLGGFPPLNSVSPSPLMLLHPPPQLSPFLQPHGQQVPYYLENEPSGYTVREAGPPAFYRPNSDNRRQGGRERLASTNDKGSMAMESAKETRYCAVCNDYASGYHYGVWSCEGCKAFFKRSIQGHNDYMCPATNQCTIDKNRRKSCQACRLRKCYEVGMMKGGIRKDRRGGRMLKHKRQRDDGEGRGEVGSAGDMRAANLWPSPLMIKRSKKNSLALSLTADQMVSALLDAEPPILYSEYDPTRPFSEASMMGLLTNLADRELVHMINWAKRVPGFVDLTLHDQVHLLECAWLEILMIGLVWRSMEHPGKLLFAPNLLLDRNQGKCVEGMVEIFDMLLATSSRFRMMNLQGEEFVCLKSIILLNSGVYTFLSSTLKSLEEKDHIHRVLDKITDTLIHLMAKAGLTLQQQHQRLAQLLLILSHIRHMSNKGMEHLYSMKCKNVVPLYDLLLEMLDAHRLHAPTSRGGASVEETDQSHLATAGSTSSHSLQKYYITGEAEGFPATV
Sequence of Peroxisome proliferator-activated receptor gamma (Homo sapiens) (P37231 whole entry, looked up): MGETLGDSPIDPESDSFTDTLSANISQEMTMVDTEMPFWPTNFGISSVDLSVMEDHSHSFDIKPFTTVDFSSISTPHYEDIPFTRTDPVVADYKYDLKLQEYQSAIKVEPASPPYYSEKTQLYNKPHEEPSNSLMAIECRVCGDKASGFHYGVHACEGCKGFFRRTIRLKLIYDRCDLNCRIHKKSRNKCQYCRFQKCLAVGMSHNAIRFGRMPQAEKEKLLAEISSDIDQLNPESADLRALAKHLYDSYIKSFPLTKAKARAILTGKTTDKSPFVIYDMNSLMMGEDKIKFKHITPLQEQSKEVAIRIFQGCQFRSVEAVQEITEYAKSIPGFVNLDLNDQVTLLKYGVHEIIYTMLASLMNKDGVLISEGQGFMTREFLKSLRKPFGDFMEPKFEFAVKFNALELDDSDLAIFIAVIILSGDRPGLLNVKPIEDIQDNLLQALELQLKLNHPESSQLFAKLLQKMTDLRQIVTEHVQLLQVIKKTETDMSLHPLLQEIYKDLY
Sequence of Voltage-gated inwardly rectifying potassium channel KCNH2 (Homo sapiens) (Q12809 whole entry, looked up): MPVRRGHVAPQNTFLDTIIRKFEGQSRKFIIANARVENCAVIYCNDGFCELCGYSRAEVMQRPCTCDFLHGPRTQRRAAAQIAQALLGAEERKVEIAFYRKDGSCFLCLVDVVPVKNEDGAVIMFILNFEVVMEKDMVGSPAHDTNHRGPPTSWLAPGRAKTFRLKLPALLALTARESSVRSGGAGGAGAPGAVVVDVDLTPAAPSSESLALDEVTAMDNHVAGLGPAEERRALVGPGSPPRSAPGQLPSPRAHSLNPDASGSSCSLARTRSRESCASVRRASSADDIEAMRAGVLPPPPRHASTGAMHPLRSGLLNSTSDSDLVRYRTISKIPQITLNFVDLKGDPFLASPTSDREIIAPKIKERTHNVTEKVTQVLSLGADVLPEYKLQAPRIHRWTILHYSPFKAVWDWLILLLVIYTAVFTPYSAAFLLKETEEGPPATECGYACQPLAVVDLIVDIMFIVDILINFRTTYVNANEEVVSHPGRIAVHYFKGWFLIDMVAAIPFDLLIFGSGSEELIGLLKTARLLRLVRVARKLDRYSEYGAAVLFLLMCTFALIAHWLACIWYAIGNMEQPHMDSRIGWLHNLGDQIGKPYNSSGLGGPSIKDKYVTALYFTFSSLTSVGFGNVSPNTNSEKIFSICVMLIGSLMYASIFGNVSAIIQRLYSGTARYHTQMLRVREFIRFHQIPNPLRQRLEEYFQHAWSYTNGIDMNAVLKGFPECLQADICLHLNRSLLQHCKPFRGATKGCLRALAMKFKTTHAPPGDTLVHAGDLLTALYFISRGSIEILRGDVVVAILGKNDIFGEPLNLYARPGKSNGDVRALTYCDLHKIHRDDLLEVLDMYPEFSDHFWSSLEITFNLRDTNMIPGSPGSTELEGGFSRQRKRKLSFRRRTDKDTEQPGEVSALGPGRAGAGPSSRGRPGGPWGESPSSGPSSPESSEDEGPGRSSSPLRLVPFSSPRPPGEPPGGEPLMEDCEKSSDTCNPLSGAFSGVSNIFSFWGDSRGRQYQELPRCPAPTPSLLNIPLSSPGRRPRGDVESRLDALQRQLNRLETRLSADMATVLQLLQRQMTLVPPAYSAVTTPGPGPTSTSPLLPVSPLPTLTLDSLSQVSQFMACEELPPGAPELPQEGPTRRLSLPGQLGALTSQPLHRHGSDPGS
Sequence of Glucocorticoid receptor (Homo sapiens) (P04150 whole entry, looked up): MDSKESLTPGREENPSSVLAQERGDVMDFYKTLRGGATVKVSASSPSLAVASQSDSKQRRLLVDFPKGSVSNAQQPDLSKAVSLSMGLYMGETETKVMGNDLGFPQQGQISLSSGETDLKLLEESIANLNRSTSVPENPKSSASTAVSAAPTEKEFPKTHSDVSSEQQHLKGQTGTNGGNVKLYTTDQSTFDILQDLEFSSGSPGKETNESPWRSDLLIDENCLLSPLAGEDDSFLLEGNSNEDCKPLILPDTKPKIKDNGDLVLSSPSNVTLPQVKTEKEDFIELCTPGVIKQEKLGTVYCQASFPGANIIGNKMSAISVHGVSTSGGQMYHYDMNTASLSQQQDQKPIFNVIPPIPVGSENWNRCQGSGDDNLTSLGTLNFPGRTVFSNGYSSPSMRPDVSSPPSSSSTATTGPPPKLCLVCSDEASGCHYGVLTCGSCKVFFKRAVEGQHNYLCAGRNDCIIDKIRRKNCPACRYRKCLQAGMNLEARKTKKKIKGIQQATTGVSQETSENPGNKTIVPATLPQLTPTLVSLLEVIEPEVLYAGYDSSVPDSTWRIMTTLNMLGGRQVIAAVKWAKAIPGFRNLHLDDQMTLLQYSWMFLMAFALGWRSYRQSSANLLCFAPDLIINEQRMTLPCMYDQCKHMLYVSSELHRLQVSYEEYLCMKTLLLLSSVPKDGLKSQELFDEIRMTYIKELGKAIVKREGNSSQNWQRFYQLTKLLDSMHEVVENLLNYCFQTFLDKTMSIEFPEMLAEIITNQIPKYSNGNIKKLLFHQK
Sequence of Peroxisome proliferator-activated receptor delta (Homo sapiens) (Q03181 whole entry, looked up): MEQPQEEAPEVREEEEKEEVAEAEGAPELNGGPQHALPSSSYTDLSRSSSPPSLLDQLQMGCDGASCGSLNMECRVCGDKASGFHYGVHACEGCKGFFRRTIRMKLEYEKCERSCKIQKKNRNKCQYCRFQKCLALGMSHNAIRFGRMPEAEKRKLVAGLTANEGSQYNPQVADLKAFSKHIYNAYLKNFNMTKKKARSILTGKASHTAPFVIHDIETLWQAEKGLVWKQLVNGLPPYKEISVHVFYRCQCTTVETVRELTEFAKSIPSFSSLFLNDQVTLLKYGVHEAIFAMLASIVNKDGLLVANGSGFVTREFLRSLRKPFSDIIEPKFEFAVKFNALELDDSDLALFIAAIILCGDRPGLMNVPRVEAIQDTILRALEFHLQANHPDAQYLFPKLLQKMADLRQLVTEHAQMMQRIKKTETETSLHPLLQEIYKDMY

For the molecule `CN=C=O`, the Potency result in experiment [1], in experiment [2], in experiment [4], in experiment [5], in experiment [6] and in experiment [10] was “inactive” each time. In addition, the Potency entry in experiment [11] and in [12] was “inactive” in each case. Also, the molecule was called inactive in experiment [3], in experiment [7] and in [9]. The max response in experiment [8] worked out at 61.5%. Also, the activation in experiment [13] was -0.54% (inactive).
As for `CC(=O)CCC(C)=O`, the Potency result in experiment [1], in experiment [6], in experiment [14], in [15], in experiment [10] and in experiment [11] was “inactive” each time. Further, the Potency result in experiment [12] is “inactive”. The call in experiment [3], in experiment [17], in experiment [7], in [9] and in experiment [18] was inactive. The activation was -5.45% (inactive) in experiment [16], 0.108% (inactive) in experiment [19] and 1.06% (inactive) in experiment [13]. Moreover, the max response in [8] is -12.7%.
On to `ClCC(Br)CBr` (stereo not given), for which the Potency entry in experiment [1], in experiment [2], in [4], in experiment [5], in experiment [6] and in experiment [14] was “inactive” in each case. For the same molecule, the Potency result in [15], in experiment [10] and in experiment [12] was “inactive” throughout. The molecule was classed as inactive in experiment [3], in experiment [17] and in experiment [18]. Also, the activation is -3.35% (inactive) in [16], -0.578% (inactive) in experiment [19] and -0.863% (inactive) in [13].
With `CCN(CC)N=O`, the Potency entry in [1], in experiment [2], in [4], in [5], in [20] and in [10] was “inactive” each time. In addition, the Potency entry in [11] and in experiment [12] was “inactive” in each case. Moreover, the call in experiment [7] and in experiment [18] was inactive. The activation in experiment [19] was 0.914% (inactive).
As to `Cc1ccc(N)cc1N`, the Potency entry in experiment [1], in [2], in experiment [4], in [6], in experiment [14] and in experiment [15] was “inactive” each time. Also, the Potency result in [20] and in [10] was “inactive” each time. Also, the call in experiment [3], in experiment [17], in experiment [7] and in experiment [9] was inactive. Further, the activation in [16] was -6.12% (inactive) and -1.93% (inactive); in experiment [19], -0.705% (inactive) and -3.37% (inactive). In addition, in experiment [8], the max response is 0.381% and -13.2%. Also, the figures for the Potency in experiment [12] and in [13] were 29.8 µM (active) and 44.7 µM (active), respectively.
With `Clc1cccc(Cl)c1`, the Potency result in experiment [1], in [2], in experiment [4], in [6], in experiment [10] and in experiment [12] was “inactive” throughout. Besides, the molecule was called inactive in experiment [3], in [17], in experiment [7], in experiment [9] and in experiment [18]. Also, the activation in experiment [16] was -3.34% (inactive); in [19], -1.17% (inactive); in experiment [13] it was -1.27% (inactive). In addition, in experiment [8], the max response amounted to 20.6%.
On to `Cc1ccc(N)cc1Cl`, for which the Potency entry in experiment [1], in experiment [2], in experiment [4], in experiment [5], in experiment [6] and in experiment [14] was “inactive” each time. The Potency result in experiment [15], in [20], in experiment [10] and in [12] was “inactive” throughout. In addition, the result in experiment [18] was inactive. Also, the activation in experiment [19] is -0.096% (inactive).
As to `BrCCc1ccccc1`, the Potency result in experiment [1], in experiment [2], in experiment [4], in experiment [6], in experiment [11] and in experiment [12] was “inactive” in each case. Besides, the call in [3], in experiment [17], in experiment [7], in experiment [9] and in experiment [18] was inactive. Further, the max response in experiment [8] was -20.6%. The activation in experiment [19] was -1.06% (inactive).
Consider `C=CC(=O)OCC(CC)CCCC` (stereo not given), for which the Potency result in experiment [1], in experiment [2], in [4], in [5], in [6] and in [20] was “inactive” in each case. The Potency result in experiment [10], in experiment [11] and in experiment [12] was “inactive” throughout. Also, the outcome in experiment [3], in [17], in experiment [7], in experiment [9] and in [18] was inactive. The activation in experiment [16] was -0.1% (inactive) and -12.6% (inactive); in [19] it was -0.0286% (inactive) and 0.831% (inactive); in experiment [13] it was 2.67% (inactive) and -0.331% (inactive). Also, in [8], the max response was 10.4% and 11.2%.
